Source: PubChem BioAssay (EPA / NIEHS)
Inconclusive results are not listed. Active and inactive are the calls of the source. Rule for the calls: active = hit-call score of the fitted dose curve at least 0.9, where 1 is the maximum; inconclusive = response in the unintended direction; inactive = score below 0.9.

Assays:
[1] = TOX21_p53_BLA_p2_viability: Viability Assessment in the Tox21 HCT-116 p53 Agonism Beta-lactamase Assay, Phase 2 (AID 2283591);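 note: compound exposure lasted 16 h at 37 °C; actives lower the ATP signal meaning cytotoxicity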
In short: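 HCT116 p53-bla cells, 4000/well, dosed after 5 h plating (217-fold dilution of DMSO stocks) and incubated 16 h at 37C. Viability taken as cellular ATP by CellTiter-Glo luminescence after 30 min RT; signal loss marks cytotoxicity.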

[2] = biological target: Cellular tumor antigen p53 (Homo sapiens) (UniProt P04637); experiment: TOX21_p53_BLA_p2_ratio: Tox21 HCT-116 p53 Agonism Beta-lactamase Assay, Ratio, Phase 2 (AID 2283592)
In short: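 In this cell-based reporter format, HCT116 cells were dosed with chemicals delivered from DMSO by 217-fold dilution and incubated 16 h at 37C. Emission at 460 and 530 nm after 2 h CCF4-AM loading provided the ratio, fitted upward versus DMSO.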

[3] = TOX21_p53_BLA_p3_viability: Viability Assessment in the Tox21 HCT-116 p53 Agonism Beta-lactamase Assay, Phase 3 (AID 2283593);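 note: cells exposed to compound for 16 h before reading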
In short: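 HCT116 cells, 4000/well, dosed 5 h after plating by pin transfer (217-fold dilution from DMSO stock) and incubated 16 h at 37C, 5% CO2. Viability read as ATP luminescence with CellTiter-Glo after 30 min at room temperature.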

[4] = biological target: Cellular tumor antigen p53 (Homo sapiens) (UniProt P04637); experiment: TOX21_p53_BLA_p5_ratio: Tox21 HCT-116 p53 Agonism Beta-lactamase Assay, Ratio, Phase 5 (AID 2283599)
In short: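 HCT-116 p53-bla cells (4000/well) plated 5 h, dosed with compound (217-fold DMSO dilution) for 16 h at 37 C; CCF4-AM substrate 2 h at room temperature. Activity is the 460/530 nm emission ratio (405 nm excitation), fitted in gain-of-signal direction versus DMSO.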

[5] = biological target: Cellular tumor antigen p53 (Homo sapiens) (UniProt P04637); experiment: TOX21_p53_BLA_p4_ratio: Tox21 HCT-116 p53 Agonism Beta-lactamase Assay, Ratio, Phase 4 (AID 2283601)
In short: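 HCT-116 p53 beta-lactamase reporter cells (4000/well) preincubated 5 h, then compound (217-fold dilution of DMSO stock) for 16 h at 37C. CCF4-AM substrate added 2 h at room temperature; 460/530 nm emission ratio fitted upward versus DMSO.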

[6] = biological target: Cellular tumor antigen p53 (Homo sapiens) (UniProt P04637); experiment: TOX21_p53_BLA_p3_ratio: Tox21 HCT-116 p53 Agonism Beta-lactamase Assay, Ratio, Phase 3 (AID 2283596)
In short: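 HCT116 p53-bla cells (4000/well) given compound in DMSO (217-fold dilution) after 5 h, incubated 16 h at 37C. CCF4-AM substrate 2 h at room temperature; 460/530 nm emission ratio, gain fitted against DMSO.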

[7] = TOX21_p53_BLA_p4_viability: Viability Assessment in the Tox21 HCT-116 p53 Agonism Beta-lactamase Assay, Phase 4 (AID 2283597);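 note: hits lower the luminescence signal meaning cytotoxicity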
In short: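 We seeded HCT116 p53 reporter cells at 4000/well and waited 5 h. We then added compounds in DMSO at a 217-fold dilution and incubated for 16 h. Viability was read as CellTiter-Glo luminescence after 30 min at RT.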

[8] = TOX21_p53_BLA_p5_viability: Viability Assessment in the Tox21 HCT-116 p53 Agonism Beta-lactamase Assay, Phase 5 (AID 2283600)
In short: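 Compounds, pinned from DMSO at 217-fold dilution, were left on the cells for 16 h. The viability endpoint was ATP content measured by CellTiter-Glo luminescence, where falling signal reflects cytotoxicity.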

THRA (gene 7067) = THRA (gene 7067) (UniProt P10827); experiment: TOX21_TRA_COA_Antagonist_Followup_ratio: Tox21 Thyroid Hormone Receptor alpha Antagonism through Coactivator Recruitment Follow-Up Assay, Ratio (AID 2283953)
In short: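 This follow-up to the GH3 luciferase screen checks specificity in a cell-free format. It measures SRC-2 coactivator peptide binding to TRα LBD by TR-FRET and scores loss of ratio signal relative to DMSO.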

[9] = TOX21_TRB_BLA_Antagonist_Followup_viability: Viability Assessment in the Tox21 Thyroid Hormone Receptor beta Antagonism Beta-lactamase (BLA) Follow-Up Assay (AID 2283961)
In short: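 Viability read as CellTiter-Glo ATP luminescence (loss of signal = cytotoxicity) in the same plates as the TRβ-bla readout. TRβ-LBD/GAL4 UAS-bla HEK293T cells were exposed to compounds, 11 concentrations in triplicate, for 18 h at 37C/5% CO2.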

THRB (gene 7068) = THRB (gene 7068) (UniProt P10828); experiment: TOX21_TRB_COA_Antagonist_Followup_ratio: Tox21 Thyroid Hormone Receptor beta Antagonism through Coactivator Recruitment Follow-Up Assay, Ratio (AID 2283967)
In short: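 Cell-free TR-FRET: GST-TRb LBD (5.0 nM) with fluorescein-SRC-2 peptide (200 nM) and Tb anti-GST antibody (2 nM), 0.10% BSA. 520:495 nm emission ratio normalized to DMSO (0%) and T3 (100%).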

[10] = biological target: Retinoic acid receptor RXR-alpha (Homo sapiens) (UniProt P19793); experiment: TOX21_TR_RXR_BLA_Antagonist_Followup_ratio: Tox21 Thyroid Hormone Receptor beta Retinoid X Receptor alpha (RXRa) Antagonism Beta-lactamase (BLA) Follow-Up Assay, Ratio (AID 2283972)
In short: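 Beta-lactamase reporter readout as cleaved/uncleaved substrate ratio (460:530 nm) after 2 h substrate loading at room temperature. GAL4-RXRa bla HEK293T cells were exposed 16 h at 37C to 11-point compound series; loss of signal scored against DMSO baseline.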

[11] = TOX21_TR_RXR_BLA_Antagonist_Followup_viability: Viability Assessment in the Tox21 Thyroid Hormone Receptor beta Retinoid X Receptor alpha (RXRa) Antagonism Beta-lactamase (BLA) Follow-Up Assay (AID 2283979)
In short: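 RXRa-bla HEK293T cells (2,500/well, phenol red-free DMEM, 2% charcoal-stripped FBS) were attached 5 h, then exposed to compounds at 11 concentrations in triplicate for 16 h at 37C. Viability measured by CellTiter-Glo ATP luminescence, bidirectional fitting versus DMSO.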

Measured: AC50

Cellular tumor antigen p53 (Homo sapiens), sequence (P04637 whole entry, looked up): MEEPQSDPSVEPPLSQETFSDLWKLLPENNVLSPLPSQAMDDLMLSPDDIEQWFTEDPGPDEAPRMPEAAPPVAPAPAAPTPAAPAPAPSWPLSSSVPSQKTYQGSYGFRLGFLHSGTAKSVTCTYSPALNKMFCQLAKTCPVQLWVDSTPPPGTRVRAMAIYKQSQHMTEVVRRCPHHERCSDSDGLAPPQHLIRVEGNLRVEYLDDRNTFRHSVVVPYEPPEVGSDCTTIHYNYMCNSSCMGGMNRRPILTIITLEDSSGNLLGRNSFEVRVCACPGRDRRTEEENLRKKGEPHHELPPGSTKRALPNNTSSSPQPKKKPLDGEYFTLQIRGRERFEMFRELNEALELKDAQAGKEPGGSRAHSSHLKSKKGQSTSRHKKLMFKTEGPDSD
THRA (gene 7067), sequence (P10827 whole entry, looked up, the tested form may be a part): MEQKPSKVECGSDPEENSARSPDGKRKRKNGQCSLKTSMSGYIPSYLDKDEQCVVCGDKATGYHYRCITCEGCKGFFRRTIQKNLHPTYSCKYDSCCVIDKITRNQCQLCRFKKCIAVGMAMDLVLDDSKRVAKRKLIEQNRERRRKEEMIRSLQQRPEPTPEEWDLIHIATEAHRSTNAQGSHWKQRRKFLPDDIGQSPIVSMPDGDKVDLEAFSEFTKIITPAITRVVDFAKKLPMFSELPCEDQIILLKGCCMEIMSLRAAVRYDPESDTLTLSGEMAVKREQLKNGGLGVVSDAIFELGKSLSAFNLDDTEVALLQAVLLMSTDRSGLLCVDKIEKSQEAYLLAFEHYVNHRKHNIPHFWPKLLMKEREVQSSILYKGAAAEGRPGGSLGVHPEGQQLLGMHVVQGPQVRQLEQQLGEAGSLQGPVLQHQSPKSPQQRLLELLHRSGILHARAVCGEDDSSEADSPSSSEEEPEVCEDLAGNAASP
Retinoic acid receptor RXR-alpha (Homo sapiens), sequence (P19793 whole entry, looked up, the tested form may be a part): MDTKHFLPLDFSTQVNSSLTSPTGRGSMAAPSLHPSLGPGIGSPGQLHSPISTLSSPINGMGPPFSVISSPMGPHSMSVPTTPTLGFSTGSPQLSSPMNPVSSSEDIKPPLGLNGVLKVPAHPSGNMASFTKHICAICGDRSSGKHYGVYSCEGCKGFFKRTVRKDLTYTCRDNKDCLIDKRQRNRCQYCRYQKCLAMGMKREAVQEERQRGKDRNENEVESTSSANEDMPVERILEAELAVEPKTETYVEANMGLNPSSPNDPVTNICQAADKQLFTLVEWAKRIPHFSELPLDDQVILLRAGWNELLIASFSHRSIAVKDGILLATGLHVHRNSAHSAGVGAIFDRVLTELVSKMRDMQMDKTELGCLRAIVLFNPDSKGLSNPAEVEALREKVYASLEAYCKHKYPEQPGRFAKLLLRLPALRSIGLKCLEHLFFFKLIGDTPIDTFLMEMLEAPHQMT
THRB (gene 7068), sequence (P10828 whole entry, looked up, the tested form may be a part): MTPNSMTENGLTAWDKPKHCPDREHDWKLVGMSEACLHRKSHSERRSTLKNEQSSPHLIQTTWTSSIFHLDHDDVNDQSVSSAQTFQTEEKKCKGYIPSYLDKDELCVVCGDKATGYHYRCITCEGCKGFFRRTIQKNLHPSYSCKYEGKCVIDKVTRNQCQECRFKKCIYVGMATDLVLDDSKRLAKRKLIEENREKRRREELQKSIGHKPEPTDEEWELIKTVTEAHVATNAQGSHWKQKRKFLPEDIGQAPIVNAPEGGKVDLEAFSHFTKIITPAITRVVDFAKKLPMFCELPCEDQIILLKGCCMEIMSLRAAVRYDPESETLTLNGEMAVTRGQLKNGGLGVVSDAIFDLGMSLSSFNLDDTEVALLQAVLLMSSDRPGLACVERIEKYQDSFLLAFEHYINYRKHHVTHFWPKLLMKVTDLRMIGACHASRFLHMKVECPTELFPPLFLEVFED

CCN(CC)C(=O)[C@@H]1C=C2c3cccc4[nH]cc(c34)C[C@H]2N(C)C1
inactive: [1] | [2] | [3] | [4] | [5]

CCC(C)Cl (stereo not drawn)
inactive: [1] | [2] | [6] | [7] | [4] | [8] | [5]

O=c1oc2ccccc2c(O)c1Cc1c(O)c2ccccc2oc1=O
active: [1] 8.02 µM | [2] 6.79 µM | [6] 1.07 µM | [7] 3.3 µM | [4] 3.93 µM | [5] 3.95 µM
not listed: [3]
inactive: all other assays above

O=C1CN=C(c2ccccc2)c2cc(Cl)ccc2N1
inactive: [1] | [2] | [6] | [7]

O=C(Cl)CCl
inactive: [1] | [2] | [6] | [7] | [4] | [8] | [5]

C=CC(=O)OCC(C)C
inactive: [1] | [2] | [3] | [4] | [8] | [5]

CN(C)S(=O)(=O)N(SC(F)(Cl)Cl)c1ccccc1
inactive: [6]
active: [1] 87.1 µM | [2] 26.3 µM | [7] 86.8 µM | [4] 32.3 µM | [8] 86.8 µM | [5] 48.6 µM
